Assay results taken from PubChem BioAssay (Tox21).
Where “and” joins values, the source holds several entries; their conditions need not be identical. Equal entries are not always repeated. Records with an inconclusive call do not appear. Entries that show only a call come without a potency. The source holds several records for some structures; these can differ, active in one and inactive in another. Calls of active or inactive are those of the source. Unless noted, calls come from the whole dose curve; as a rule, active = well fitted curve in the direction sought with a large enough effect in the repeat runs; inconclusive = weak or mixed curves; inactive = no such curve, though single readings can be large; an effect the other way counts as inactive or inconclusive.

How the values were obtained:
[1] = qHTS assay to identify aromatase inhibitors - cell viability counter screen (AID 743084); details: MCF-7 aro ERE viability, CellTiter-Fluor, 24 h; series mostly up to 70.3 µM;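 note: cells stimulated with testosterone during compound exposure; nearly all actives have a fitted effect of over 55% in size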
[2] = qHTS assay to identify small molecule that activate the aryl hydrocarbon receptor (AhR) signaling pathway - cell viability counter screen (AID 743086); details: HepG2-AhR-luc viability, CellTiter-Fluor, 24 h; series mostly up to 70.3 µM; note: nearly all actives have a fitted effect of over 45% in size; note: potency is the fitted concentration of half-maximal effect
How it was run: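 HepG2-AhR-luc (HG2L7.5c1) cells, 4000/well, treated 24 h at 37 C with compound; viability measured as CellTiter-Fluor fluorescence after 30 min in the same wells as the luciferase read.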

[3] = biological target: Peroxisome proliferator-activated receptor gamma (Homo sapiens) (UniProt P37231); assay: qHTS assay to identify small molecule agonists of the peroxisome proliferator-activated receptor gamma (PPARg) signaling pathway (AID 743094; active = well fitted activation curve with a large enough effect in the signal ratio in the repeat runs, not every such curve was filed as active; the % refers to the signal ratio); details: HEK293H PPARg-UAS-bla, beta-lactamase FRET ratio, 17 h; series mostly up to 57 µM
Chain of Peroxisome proliferator-activated receptor gamma (Homo sapiens) (P37231 whole entry, looked up): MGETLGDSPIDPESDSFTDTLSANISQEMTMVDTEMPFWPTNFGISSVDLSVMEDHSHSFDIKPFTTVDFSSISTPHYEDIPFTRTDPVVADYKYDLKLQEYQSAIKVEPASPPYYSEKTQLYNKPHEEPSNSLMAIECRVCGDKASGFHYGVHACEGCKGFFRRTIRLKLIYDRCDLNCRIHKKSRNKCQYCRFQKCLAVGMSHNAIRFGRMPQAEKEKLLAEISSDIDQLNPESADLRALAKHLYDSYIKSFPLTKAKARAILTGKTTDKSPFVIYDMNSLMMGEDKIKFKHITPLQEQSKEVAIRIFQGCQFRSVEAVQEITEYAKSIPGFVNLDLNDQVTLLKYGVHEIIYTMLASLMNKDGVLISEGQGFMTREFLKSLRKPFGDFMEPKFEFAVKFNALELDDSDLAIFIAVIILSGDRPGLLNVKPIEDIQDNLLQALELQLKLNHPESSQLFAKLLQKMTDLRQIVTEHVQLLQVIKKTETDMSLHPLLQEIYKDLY
How it was run: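 Following 5 h plating at 37C, PPARg-bla HEK293H cells receive compound or DMSO for 17 h; fluorescence intensity is recorded after LiveBLAzer B/G loading for 1 h at room temperature.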

[4] = biological target: Peroxisome proliferator-activated receptor gamma (Homo sapiens) (UniProt P37231); assay: qHTS assay to identify small molecule antagonists of the peroxisome proliferator-activated receptor gamma (PPARg) signaling pathway (AID 743191; calls by dose curve; note: nearly all actives have a fitted effect of over 30% in size); details: HEK293H PPARg-UAS-bla, beta-lactamase ratio, antagonist, 17 h; series mostly up to 62.6 µM
How it was run: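 GeneBLAzer PPARg UAS-bla HEK293H cells, 5 h post-plating, exposed to compounds 17 h at 37C. LiveBLAzer B/G FRET substrate added for 1 h at room temperature; beta-lactamase reporter read by fluorescence intensity.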

[5] = qHTS assay to identify small molecule antagonists of the peroxisome proliferator-activated receptor gamma (PPARg) signaling pathway - cell viability counter screen (AID 743194); details: PPARg-bla HEK293H viability, CellTiter-Glo luminescence, 17 h, co-treated with 50 nM rosiglitazone; series mostly up to 62.6 µM; note: nearly all actives have a fitted effect of over 55% in size
How it was run: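 Cytotoxicity counter screen in PPARg-bla HEK293H cells, same wells as reporter assay. Compounds plus 50 nM rosiglitazone (final) for 17 h at 37 C, then viability read by CellTiter-Glo luminescence.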

[6] = qHTS assay for small molecule agonists of the antioxidant response element (ARE) signaling pathway (AID 743202; active = well fitted activation curve with a large enough effect in the signal ratio in the repeat runs, not every such curve was filed as active; the % refers to the signal ratio; note: potency is the fitted concentration of half-maximal effect); details: HepG2 ARE-bla reporter, beta-lactamase FRET, 16 h; series mostly up to 73.3 µM
How it was run: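 ARE-bla HepG2 cells (beta-lactamase reporter under the antioxidant response element), plated 5 hours, then exposed to compounds 16 hours at 37 C. LiveBLAzer B/G FRET substrate added for 2 hours at room temperature; fluorescence intensity read.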

[7] = qHTS assay for small molecule agonists of the antioxidant response element (ARE) signaling pathway - cell viability counter screen (AID 743203; calls by dose curve; note: nearly all actives have a fitted effect of over 55% in size; note: potency is the fitted concentration of half-maximal effect); details: ARE-bla HepG2 viability, CellTiter-Glo luminescence, 16 h; series mostly up to 73.3 µM
How it was run: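 Compounds in DMSO were pinned onto ARE-bla HepG2 cells plated 5 hrs earlier at 2,000 cells/well. Sixteen hours later at 37C/5% CO2, CellTiter-Glo was added and luminescence measured after 30 min at room temperature.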

[8] = qHTS assay for small molecule activators of the heat shock response signaling pathway - cell viability counter screen (AID 743209); details: HSE-bla HeLa viability, CellTiter-Glo luminescence, 5 h; series mostly up to 62.6 µM; note: nearly all actives have a fitted effect of over 50% in size
How it was run: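 Counter screen for cytotoxicity in HeLa HSE-bla reporter cells. Treatment was 5 h at 37 C; viability was detected by luminescent ATP assay (CellTiter-Glo) in the same wells as the beta-lactamase read.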

[9] = qHTS assay for small molecule activators of the heat shock response signaling pathway (AID 743210; active = well fitted activation curve with a large enough effect in the signal ratio in the repeat runs, with a control signal flat, not every such curve was filed as active; the % refers to the signal ratio); details: HeLa HSE-bla reporter, beta-lactamase ratio, 5 h; series mostly up to 62.6 µM
How it was run: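 HSE-bla HeLa cells (beta-lactamase reporter under heat shock response elements), plated overnight, then exposed to compounds 5 h at 37 C; LiveBLAzer B/G FRET substrate added, 2.5 h at room temperature, fluorescence intensity read.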

[10] = qHTS assay to identify small molecule agonists of the peroxisome proliferator-activated receptor delta (PPARd) signaling pathway - cell viability counter screen (AID 743211); details: PPARd-bla HEK293H viability, CellTiter-Glo luminescence, 17 h; series mostly up to 62.6 µM; note: nearly all actives have a fitted effect of over 55% in size; note: potency is the fitted concentration of half-maximal effect
How it was run: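 Tox21 library compounds, delivered in DMSO, were incubated 17 h with PPARd-bla HEK293H cells; cytotoxicity was taken from CellTiter-Glo luminescence read 30 min after reagent addition.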

[11] = biological target: Peroxisome proliferator-activated receptor delta (Homo sapiens) (UniProt Q03181); assay: qHTS assay to identify small molecule agonists of the peroxisome proliferator-activated receptor delta (PPARd) signaling pathway (AID 743212; calls by dose curve); details: HEK293H PPARd-UAS-bla, beta-lactamase FRET ratio, 17 h; series mostly up to 62.6 µM
Chain of Peroxisome proliferator-activated receptor delta (Homo sapiens) (Q03181 whole entry, looked up): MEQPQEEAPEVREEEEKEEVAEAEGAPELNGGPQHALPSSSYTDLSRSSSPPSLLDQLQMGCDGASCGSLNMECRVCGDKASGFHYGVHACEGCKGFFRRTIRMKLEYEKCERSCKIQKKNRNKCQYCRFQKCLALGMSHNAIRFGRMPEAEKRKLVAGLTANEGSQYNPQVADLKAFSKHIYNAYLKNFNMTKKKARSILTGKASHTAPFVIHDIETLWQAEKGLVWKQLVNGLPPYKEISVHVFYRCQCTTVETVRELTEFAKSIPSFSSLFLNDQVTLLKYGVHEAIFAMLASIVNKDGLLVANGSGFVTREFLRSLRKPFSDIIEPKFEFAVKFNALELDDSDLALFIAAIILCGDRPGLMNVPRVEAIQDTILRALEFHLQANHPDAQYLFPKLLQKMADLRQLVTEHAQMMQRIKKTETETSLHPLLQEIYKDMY
How it was run: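 GeneBLAzer UAS-bla HEK293H cells carrying a PPARδ construct were exposed to compounds at 37 °C. Beta-lactamase activity was read by FRET fluorescence after 2 h at room temperature with LiveBLAzer B/G substrate.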

[12] = qHTS assay to identify small molecule antagonists of the peroxisome proliferator-activated receptor delta (PPARd) signaling pathway - cell viability counter screen (AID 743213); details: PPARd-bla HEK293H viability, CellTiter-Glo luminescence, 17 h; series mostly up to 62 µM; note: nearly all actives have a fitted effect of over 50% in size; note: potency is the fitted concentration of half-maximal effect
How it was run: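 In this counter screen, HEK293H cells carrying a UAS-beta-lactamase reporter are co-treated with test compounds and 300 nM L165041 (final) for 17 h at 37 C; cell viability is quantified by CellTiter-Glo luminescence.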

[13] = biological target: Peroxisome proliferator-activated receptor delta (Homo sapiens) (UniProt Q03181); assay: qHTS assay to identify small molecule antagonists of the peroxisome proliferator-activated receptor delta (PPARd) signaling pathway (AID 743215; active = well fitted inhibition curve with a large enough effect in the signal ratio in the repeat runs, not every such curve was filed as active; the % refers to the signal ratio;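 note: cells stimulated with agonist L165041 at 300 nM final during compound exposure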); details: HEK293H PPARd-UAS-bla, beta-lactamase FRET ratio, antagonist, 17 h; series mostly up to 62 µM
How it was run: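 With L165041 present at 300 nM final, compounds were incubated 17 h at 37 C on PPARd UAS-bla HEK293H cells. A FRET-based beta-lactamase substrate was then applied for 2 h at room temperature and fluorescence intensity recorded.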

[14] = biological target: Bile acid receptor (Homo sapiens) (UniProt Q96RI1); assay: qHTS assay to identify small molecule antagonists of the farnesoid-X-receptor (FXR) signaling pathway (AID 743217; active = well fitted inhibition curve with a large enough effect in the signal ratio in the repeat runs, not every such curve was filed as active; the % refers to the signal ratio); details: HEK293T FXR-UAS-bla, beta-lactamase ratio, CDCA-stimulated, 16 h; series mostly up to 62.6 µM
Chain of Bile acid receptor (Homo sapiens) (Q96RI1 whole entry, looked up): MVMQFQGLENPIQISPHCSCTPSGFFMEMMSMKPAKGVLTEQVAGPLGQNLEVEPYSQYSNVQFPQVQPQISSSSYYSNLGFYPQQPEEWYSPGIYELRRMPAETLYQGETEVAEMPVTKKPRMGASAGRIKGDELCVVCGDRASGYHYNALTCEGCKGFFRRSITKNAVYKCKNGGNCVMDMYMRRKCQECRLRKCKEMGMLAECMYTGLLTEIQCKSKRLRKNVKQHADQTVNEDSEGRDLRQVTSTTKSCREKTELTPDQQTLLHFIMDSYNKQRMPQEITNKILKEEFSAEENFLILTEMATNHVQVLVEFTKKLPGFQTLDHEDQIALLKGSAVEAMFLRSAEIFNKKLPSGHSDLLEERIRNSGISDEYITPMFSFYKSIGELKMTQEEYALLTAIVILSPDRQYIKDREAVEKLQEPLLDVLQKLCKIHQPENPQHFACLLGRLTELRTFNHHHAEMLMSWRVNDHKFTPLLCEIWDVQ
How it was run: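 In this cell-based antagonist screen, inhibition of CDCA-driven (50 uM final) UAS-beta-lactamase expression in HEK 293T cells was measured by FRET fluorescence following 16 h compound exposure at 37 °C.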

[15] = qHTS assay to identify small molecule agonists of the farnesoid-X-receptor (FXR) signaling pathway - cell viability counter screen (AID 743218); details: FXR-bla HEK293T viability, CellTiter-Glo luminescence, 16 h; series mostly up to 62.6 µM; note: nearly all actives have a fitted effect of over 45% in size; note: potency is the fitted concentration of half-maximal effect
How it was run: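 After 16 h at 37 C with test compounds, FXR-bla HEK 293T cells were given LiveBLAzer B/G substrate for 2 h at RT and then CellTiter-Glo; luminescence was taken after 30 min.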

[16] = biological target: Bile acid receptor (Homo sapiens) (UniProt Q96RI1); assay: qHTS assay to identify small molecule agonists of the farnesoid-X-receptor (FXR) signaling pathway (AID 743220; active = well fitted activation curve with a large enough effect in the signal ratio in the repeat runs, not every such curve was filed as active; the % refers to the signal ratio); details: HEK293T FXR-UAS-bla, beta-lactamase FRET ratio, 16 h; series mostly up to 62.6 µM
How it was run: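 Beta-lactamase reporter under UAS control in GeneBLAzer FXR HEK 293T cells (5000/well) measured with LiveBLAzer FRET substrate after 2 h at room temperature. Compound exposure lasted 16 h at 37C.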

[17] = qHTS assay to identify small molecule antagonists of the farnesoid-X-receptor (FXR) signaling pathway - cell viability counter screen (AID 743221; active = well fitted cell-killing curve with a large enough effect in the repeat runs, not every such curve was filed as active; note: nearly all actives have a fitted effect of over 50% in size); details: FXR-bla HEK293T viability, CellTiter-Glo luminescence, 16 h; series mostly up to 62.6 µM
How it was run: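 Cytotoxicity is taken from ATP luminescence (CellTiter-Glo, 30 min, room temperature) in FXR-bla HEK 293T cells previously incubated 16 h at 37 C with compound and chenodeoxycholic acid at 50 uM final.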

[18] = biological target: Vitamin D3 receptor (Homo sapiens) (UniProt P11473); assay: qHTS assay to identify small molecule agonists of the vitamin D receptor (VDR) signaling pathway (AID 743222; calls by dose curve); details: HEK293T VDR-UAS-bla, beta-lactamase FRET ratio, 16 h; series mostly up to 63.5 µM
Chain of Vitamin D3 receptor (Homo sapiens) (P11473 whole entry, looked up): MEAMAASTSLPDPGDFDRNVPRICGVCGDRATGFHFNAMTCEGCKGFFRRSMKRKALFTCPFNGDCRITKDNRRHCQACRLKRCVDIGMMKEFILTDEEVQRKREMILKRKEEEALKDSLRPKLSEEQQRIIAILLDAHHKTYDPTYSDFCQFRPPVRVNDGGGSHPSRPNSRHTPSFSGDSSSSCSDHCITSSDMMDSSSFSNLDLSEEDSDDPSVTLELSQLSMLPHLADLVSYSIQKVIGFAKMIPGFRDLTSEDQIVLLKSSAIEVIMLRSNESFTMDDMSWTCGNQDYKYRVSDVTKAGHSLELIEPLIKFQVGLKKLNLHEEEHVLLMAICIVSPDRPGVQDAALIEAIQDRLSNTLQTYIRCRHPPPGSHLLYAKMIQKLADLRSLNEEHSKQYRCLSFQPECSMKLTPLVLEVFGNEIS
How it was run: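 VDR-bla cells were seeded, left 4 h, treated with compounds in DMSO for 16 h, incubated 2 h at RT with B/G FRET substrate, and read for fluorescence.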

[19] = biological target: Vitamin D3 receptor (Homo sapiens) (UniProt P11473); assay: qHTS assay to identify small molecule antagonists of the vitamin D receptor (VDR) signaling pathway (AID 743223; active = well fitted inhibition curve with a large enough effect in the signal ratio in the repeat runs, not every such curve was filed as active; the % refers to the signal ratio; note: potency is the fitted concentration of half-maximal effect); details: VDR-UAS-bla HEK293T, beta-lactamase FRET ratio, 16 h; series mostly up to 61 µM
How it was run: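 Quantitative HTS in VDR-bla reporter cells stimulated with 1alpha,25-dihydroxyvitamin D3, 3 nM final. Compound exposure 16 h, 37C, 5% CO2. Read-out: beta-lactamase FRET substrate fluorescence, 2 h RT.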

[20] = biological target: Aryl hydrocarbon receptor (Homo sapiens) (UniProt P35869); assay: qHTS assay to identify small molecule that activate the aryl hydrocarbon receptor (AhR) signaling pathway (AID 743085); details: HepG2 AhR-luc (HG2L7.5c1), luciferase, 24 h; series mostly up to 70.3 µM; note: nearly all actives have a fitted effect of over 15% in size; note: potency is the fitted concentration of half-maximal effect;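 for activation: HG2L7.5c1 human HepG2 liver cells with stably integrated DRE-driven firefly reporter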
Chain of Aryl hydrocarbon receptor (Homo sapiens) (P35869 whole entry, looked up): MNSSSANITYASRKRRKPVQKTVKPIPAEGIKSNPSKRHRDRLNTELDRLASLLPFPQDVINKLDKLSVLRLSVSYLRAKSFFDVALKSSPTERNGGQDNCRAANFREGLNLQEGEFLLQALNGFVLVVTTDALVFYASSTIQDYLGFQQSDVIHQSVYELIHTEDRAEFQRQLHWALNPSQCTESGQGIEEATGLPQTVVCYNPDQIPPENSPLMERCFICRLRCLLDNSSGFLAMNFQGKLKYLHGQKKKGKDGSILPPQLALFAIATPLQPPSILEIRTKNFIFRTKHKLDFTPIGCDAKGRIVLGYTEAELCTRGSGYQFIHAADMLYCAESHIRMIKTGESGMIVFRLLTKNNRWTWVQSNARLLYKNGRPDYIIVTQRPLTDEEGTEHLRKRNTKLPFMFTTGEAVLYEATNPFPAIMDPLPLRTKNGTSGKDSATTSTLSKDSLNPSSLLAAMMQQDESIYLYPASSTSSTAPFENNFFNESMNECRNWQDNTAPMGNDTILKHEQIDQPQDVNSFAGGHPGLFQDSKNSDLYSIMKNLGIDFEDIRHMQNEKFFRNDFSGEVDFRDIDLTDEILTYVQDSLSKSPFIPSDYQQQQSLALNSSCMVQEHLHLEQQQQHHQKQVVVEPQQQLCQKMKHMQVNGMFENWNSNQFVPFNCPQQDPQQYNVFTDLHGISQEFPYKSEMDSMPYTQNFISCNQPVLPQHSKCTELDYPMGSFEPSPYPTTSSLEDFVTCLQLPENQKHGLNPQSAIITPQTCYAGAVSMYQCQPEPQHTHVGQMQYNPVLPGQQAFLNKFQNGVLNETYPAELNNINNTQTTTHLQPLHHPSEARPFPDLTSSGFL
How it was run: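 A multiplexed format paired cell viability (CellTiter-Fluor fluorescence) with AhR-dependent luciferase output (ONE-Glo luminescence) in the same wells of HepG2 DRE-luc cells after 24 h compound exposure at 37C.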

SMILES	Potency [1]	Potency [2]	Potency [3]	Potency [4]	Potency [5]	Potency [6]	Potency [7]	outcome [8]	outcome [9]	Potency [10]	outcome [11]	Potency [12]	outcome [13]	Potency [14]	Potency [15]	outcome [16]	outcome [17]	outcome [18]	Potency [19]	Potency [20]
O=C(OCc1ccccc1)c1ccccc1	inactive	inactive	inactive	inactive	inactive	inactive	inactive	inactive	inactive	inactive	inactive	inactive	inactive	inactive	inactive	inactive	inactive	inactive	inactive	
NC(=O)OCC(COC(N)=O)c1ccccc1	inactive	inactive			inactive		inactive	inactive	inactive	inactive	inactive	inactive	inactive		inactive		inactive			inactive
C[C@]12CC[C@@H]3c4ccc(O)cc4C[C@@H](CCCCCCCCCS(=O)CCCC(F)(F)C(F)(F)F)[C@H]3[C@@H]1CC[C@@H]2O (stereo partly specified)	inactive	inactive	inactive	inactive	inactive		inactive	inactive	inactive		inactive		inactive		inactive	inactive	inactive	inactive	inactive	inactive
O=c1cc[nH]c(=O)[nH]1		inactive			inactive	inactive	inactive	inactive	inactive	inactive	inactive	inactive	inactive		inactive		inactive	inactive	inactive	
C[C@]12CC[C@@H]3c4ccc(O)cc4CC[C@H]3[C@@H]1CCC2=O	inactive	inactive			inactive		inactive	inactive	inactive	inactive		inactive		inactive	inactive	inactive	inactive			
COc1ccc(O)cc1	inactive	inactive			inactive		inactive	inactive	inactive	inactive	inactive	inactive	inactive		inactive		inactive	inactive	inactive	inactive
CC(C)(C)CC(C)(C)c1ccc(O)c(-n2nc3ccccc3n2)c1	inactive	inactive	inactive	inactive		inactive	inactive	inactive	inactive	49.7 µM (active) and 49 µM (active)	inactive	inactive	inactive			inactive	inactive	inactive	inactive	inactive
CC(C)=CCC/C(C)=C/CO	inactive	inactive	inactive		inactive	inactive	inactive	inactive		inactive		inactive		inactive	inactive	inactive	inactive	inactive	inactive	inactive
C[C@]12C=CC(=O)C=C1CC[C@@H]1[C@@H]2C(=O)C[C@@]2(C)[C@H]1CC[C@]2(O)C(=O)CO		inactive	inactive	inactive	inactive	inactive	inactive	inactive	inactive	inactive		inactive			inactive		inactive	inactive	inactive	inactive
NCCNc1cccc2ccccc12	inactive		inactive				inactive	inactive	inactive	54.9 µM (active) and 47.8 µM (active) and inactive	inactive	34.6 µM (active) and 30.2 µM (active) and inactive	inactive		43.6 µM (active) and 30.2 µM (active) and inactive		inactive	inactive	43.6 µM (active) and inactive	29.8 µM (active) and 54.4 µM (active) and 66.9 µM (active)
CCn1cc(C(=O)O)c(=O)c2ccc(C)nc21	inactive	inactive	inactive	inactive	inactive	inactive	inactive	inactive	inactive	inactive	inactive	inactive	inactive	inactive	inactive	inactive	inactive	inactive	inactive	
NC(=O)N/N=C/c1ccc([N+](=O)[O-])o1	inactive	inactive and 62.9 µM [cytotoxic] (active)	inactive		inactive	inactive and 11.9 µM (active)	inactive and 54.5 µM (active)	inactive	inactive	inactive	inactive	inactive			inactive		inactive	inactive	inactive	inactive and 19.3 µM (active)
CC1=NN(c2ccccc2)C(=O)C1	inactive	inactive	inactive		inactive	inactive	inactive	inactive	inactive	inactive	inactive	inactive	inactive	inactive	inactive	inactive	inactive			
NC(=O)c1ccc([N+](=O)[O-])cc1Cl	inactive	inactive	inactive	inactive	inactive	inactive	inactive	inactive	inactive	inactive	inactive	inactive	inactive	inactive	inactive	inactive	inactive	inactive	inactive	
